ATP content data for 40 molecules are collected here from the supplement of paper PMC4206467.

SMILES strings stand for the structures.

For the test, the system named is Perkinsus marinus PRA240. Nature of the test: ATP content (proliferation) relative to DMSO control; higher = more parasite growth (less inhibition). Particulars: 20 µM; 4 days. On the procedure: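 Perkinsus marinus PRA240 trophozoites (2-5x10^6 cells/ml, 100 µl, 96-well) were exposed once to MMV Malaria Box compounds at 20 µM (0.1% DMSO) in triplicate. ATP content (ATPlite bioluminescence) was read at day 4 post-exposure and normalised to DMSO + cells control wells (100% activity). Compounds were identified by joining plate and well to the Malaria Box list.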
On to `CCCCNc1nc(NC(C)(C)C)nc(NC(C)(C)C)n1`, for which the ATP content amounted to 116%.
The molecule `CN(C)c1ccc(N2C(N)=NC(N)=NC2(C)C)cc1` yielded an ATP content of 114%.
In turn, `CC1=C(CC(=O)c2cccc([N+](=O)[O-])c2)C(=O)c2ccccc2C1=O` registered an ATP content of 136%.
In the case of `CN(C)CCCNCc1ccc(-c2ccc(F)c(Cl)c2)o1` it was 123%.
Next, `COc1cc2c3cc1Oc1c(OC)c(OC)cc4c1C(Cc1ccc(O)c(c1)Oc1ccc(cc1)CC3N(C)CC2)N(C)CC4` (stereo not given): 144%; `COc1ccc(C2NCCc3c2[nH]c2ccccc32)cc1CN1CCN(c2ccc(F)cc2)CC1` (stereo not given): 171%.
Next, `Cc1sc(NC(=O)c2ccccc2)c(C(c2cccs2)N2CCN(c3ccccc3)CC2)c1C` (stereo not given): 97.8%.
The molecule `Cn1c(=O)n(C)c2cc(CNCCNc3ccnc4cc(Cl)ccc34)ccc21` gave an ATP content of 132%.
With `O=C(Nc1ccc(C23CC4CC(CC(c5ccccc5)(C4)C2)C3)cc1)c1cccs1`, the ATP content was 68.7%.
Next, `COc1ccc(CNC2CCN(c3ccc(NC(=O)c4cccc(Cl)c4)cc3)CC2)cc1OC`: 102%; `CCN(CC)c1cc(C)c2cc(NC(=O)c3cccc(OC)c3)ccc2n1`: 74%; `O=C(NC1CCN(Cc2ccccc2)CC1)c1cc(-c2ccncc2)nc2ccc(Cl)cc12`: 172%.
Next, `O=C(NC1CCCCC1)C(c1cccs1)N(CCc1ccccc1)C(=O)c1ccco1` (stereo not given): 101%; `O=C(NC1CCN(Cc2ccccc2)CC1)c1cc(C(=O)NC2CCN(Cc3ccccc3)CC2)cc(C(=O)NC2CCN(Cc3ccccc3)CC2)c1`: 90.4%; `COC(=O)c1ccc(Cl)c2c1C1C=CCC1C(c1cccc3ccccc13)N2` (stereo not given): 106%.
Next, `FC(F)(F)c1cccc(Nc2nc(-c3ccccc3)nc3ncccc23)c1`: 108%; `CCc1ccc(CNCC(O)c2ccccc2)cc1` (stereo not given): 60.8%; `C=CCc1c(C)nc2ccccc2c1O`: 48%.
`CCOC(=O)c1cnc2ccc(OC)cc2c1NCc1ccccc1` showed an ATP content of 69.3%.
Turning to `COc1cc(-c2nc(-c3ccc(Sc4ccccc4)cc3)c(-c3ccccc3)[nH]2)cc(OC)c1O`, the ATP content is 78.3%.
In the case of `O=C(Nc1ccccc1O)c1ccc(-c2ccc(Cl)cc2Cl)o1`, the ATP content was 82.5%.
In the case of `CCCn1c(=N)c(C(=O)NC2CCCCC2)cc2c(=O)n3cccc(C)c3nc21` it was 64.4%; in that of `COc1ccc(C(O)(CCC(C)C)C(CN2CCOCC2)c2ccc(Cl)cc2)cc1` (stereo not given), 91.9%; in that of `COc1ccc2nc(N)nc(C)c2c1`, 88%.
Next, `CCOc1cc(Cl)c(C(C)NC(=O)c2cccc(OC)c2)cc1OCC` (stereo not given): 85.3%.
Next, `COc1ccc(C2c3ccc4ccccc4c3Oc3ncn(CCCn4ccnc4)c(=N)c32)cc1OC` (stereo not given): 121%; `CCCCCCc1cc2cc(-c3csc(C=Cc4ccccc4)n3)c(=O)oc2cc1O`: 137%; `CC(C)(C)c1ccc(C2CC3=Nc4ccccc4N(C(=O)c4ccccc4Cl)C(c4ccc(F)cc4)C3=C(O)C2)cc1` (stereo not given): 129%.
`Cc1ccccc1OCCSc1nc2ccc(NC(=O)c3ccccc3)cc2s1` came in with an ATP content of 50.6%.
`CCCCOc1ccc(C(=O)Nc2cc(C)on2)cc1`: the ATP content was 61.2%.
In the case of `COc1ccc(C)c2sc(N(Cc3cccnc3)C(=O)c3ccc(C#N)cc3)nc12` it was 87.4%; in that of `OC(Cn1nnc2ccccc21)Cn1c2ccc(Br)cc2c2cc(Br)ccc21` (stereo not given), 135%; in that of `Cc1cc(Nc2cccc(F)c2)nc(NCc2ccccc2)n1`, 94.7%.
The molecule `CCCc1c(C)nc2ccc(Br)cc2c1O` displayed an ATP content of 58.8%.
As to `O=C1C2=C(Nc3ccccc3SC2c2ccccc2)c2ccccc21` (stereo not given), the ATP content stood at 17.1%.
With `COc1ccc2sc(N(Cc3cccnc3)C(=O)c3ccc(C#N)cc3)nc2c1`, the ATP content came out at 111%.
In the case of `COc1ccccc1C(=O)ON=C(N)Cc1cccc2ccccc12` it was 148%; in that of `CCOc1ccc(C=Cc2nc(=O)c3ccccc3o2)cc1`, 14.6%; in that of `CN(C)c1ccc(N=Cc2ccc(N3CCOCC3)cc2)cc1`, 108%.
Next, `CC(=O)NCCc1nc2ccccc2n1Cc1ccc(C(C)C)cc1`: 120%.
